Experimental findings from PubChem BioAssay AID932 (The Scripps Research Institute Molecular Screening Center, 2007) are described below.

Hit rate of the full screen: of about 200,000 compounds, about 5,100 (2.5%) were called active. The sample holds actives, similar compounds and a random draw of the others, so the mix is not that of the screen. A number with no mark means an inactive call.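 Rule for the calls: active = activation above the screen-wide mean activation plus 3 SD (cut at about 130% in these data); inactive = the rest.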 Where a SMILES comes first, the peptide text is derived from it. The star is where a group is joined. OPac = O=C(CO*)c1ccccc1; Bz = O=C(c1ccccc1)*

The nature of the test: STAT1 signaling activators, primary screen, cell-based, HTS, luciferase reporter (AID 932).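 Note: raw ratio to IFN-gamma control signal so 100% means no change and 0% no light.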 The note with it: NIH 3T3 STAT1-luciferase reporter, IFN-gamma, luminescence; at 5.5 µM; hits give high values; 100% = IFN-gamma alone, no compound. Background: In a reporter assay the amount or activity of a reporter protein is the signal.
For `CCC(NC(=O)c1ccccc1NC(=O)c1ccccc1)C(=O)NNC(=O)CSc1nc2ccccc2o1` (centres undefined), the activation (% of control) is 94%. On to `O=C(CNC(=O)c1ccccc1)NCC(=O)OCC(=O)c1ccccc1` (Bz-Gly-Gly-OPac), for which the activation (% of control) is 101%. For the compound `Cc1ccc(-c2csc(NNC(=O)c3ccccc3)n2)cc1`, the activation (% of control) is 102%. Turning to `COc1ccc(-c2cc(C(=O)NC(Cc3c[nH]c4ccccc34)C(=O)O)c(C)o2)cc1OC` (centres undefined), the activation (% of control) is 93.3%.

Regarding `Cc1ccc(C(=O)NC2CCN(C(=O)N3CCOCC3)CC2)cc1`, the activation (% of control) was 98.8%.

`CCCC(=O)Nc1nnc(-c2ccccc2)o1`: the activation (% of control) is 103%. For `CN1C(=O)c2ccc(NC(=O)C3CCCCC3)cc2C1=O` the value was 99.6%. As for `CC(C)c1nc(CNC(=O)CC2C(=O)NCCN2Cc2ccoc2)cs1` (centres undefined), the activation (% of control) is 101%. For the compound `O=C(NCc1ccncc1)NC12CC3CC(CC(C3)C1)C2`, the activation (% of control) is 94.6%. To `O=C(Nc1nc2ccccc2s1)c1ccc2c(c1)OCO2` belongs 130% (active).

Take `NS(=O)(=O)c1ccc(Nc2nc(-c3ccccc3)cs2)cc1`: the activation (% of control) is 131% (active). For the compound `CC(N=Cc1nc(-c2ccccc2)oc1O)c1ccccc1` (centres undefined), the activation (% of control) is 104%.

On to `COc1ccc(OCc2ccc(-c3nc4ccccc4c(=O)n3N)o2)cc1`, for which the activation (% of control) was 127%. With `COc1ccc(NC(=O)c2ccc(C#CC(C)(C)O)cc2)cc1`, the activation (% of control) was 106%. To `COc1ccc(NC(=O)N2CCCC(c3nc(-c4ccc(F)cc4)no3)C2)cc1` (centres undefined) belongs 102%. To `COc1ccc(Br)cc1C(=O)Nc1cccc(C)c1C` belongs 95.7%; to `COc1ccc(NC(=O)c2ccc(OC)cc2)cc1`, 140% (active). For `Cc1ccccc1NC(=S)NNC(=O)c1cccc(Br)c1`, the activation (% of control) is 104%.

Regarding `Cc1ccc(NC(=O)c2csc3c2CCCC3)cc1`, the activation (% of control) was 176% (active). For `N#Cc1cccc(Nc2c3c(nc4ccccc24)CCCC3)c1` the value was 85.5%. For the compound `c1ccc(CSc2nnc(-c3ccco3)c(-c3ccco3)n2)cc1`, the activation (% of control) was 97.8%. Consider `CCn1nc(C)c(CN2CCN(Cc3ccc(OC)c(C)c3C)C(CCO)C2)c1C` (centres undefined), for which the activation (% of control) is 98.9%. To `COc1ccc(CS(=O)/C(Cl)=C(/Cl)C(=O)Nc2ccc(OC)nc2)cc1` (centres undefined) belongs 279% (active); to `CCOc1ccc(OCc2cccc(C(=O)N(CC)CC)c2)cc1`, 43.9%; to `CC(C)C(NC(=O)c1ccc(Cl)cc1)C(=O)O` (centres undefined), 110%. `CCOC(=O)N/N=C/c1cccnc1`: the activation (% of control) was 102%.

In the case of `O=C(COC(=O)/C=C/c1nc2ccccc2s1)Nc1ccccc1Oc1ccccc1`, the activation (% of control) is 95.5%. On to `CCOc1ccc(/C=N/Nc2nncc(-c3ccccc3)n2)cc1OC`, for which the activation (% of control) is 107%.

For the compound `CCOC(=O)c1cnc2[nH]c3ccccc3n2c1=O`, the activation (% of control) is 104%. On to `Cn1c(=O)c2c(nc(N3CCCCCC3)n2CC(=O)c2ccc(Br)cc2)n(C)c1=O`, for which the activation (% of control) is 94.8%. For `Cc1cccc(/C(N)=N/OC(=O)c2ccccc2Cl)c1` the value was 138% (active); for `Clc1ccc(-c2nnc(SCc3nc4ccccc4s3)o2)cc1`, 122%.

For `COc1ccc(S(=O)(=O)N2CCCCCC2)cc1C(=O)OCC(=O)Nc1cc(C)on1`, the activation (% of control) is 97%. For `Cc1cc(=O)[nH]c(N/N=C/c2c(C)nn(-c3ccccc3Cl)c2Cl)n1` the value was 100%; for `CC1CN(S(=O)(=O)c2ccc(C(=O)NN3CCN(C)CC3)cc2)CC(C)O1` (centres undefined), 100%; for `CCOc1cc2[nH]c(=O)n(Cc3ccc(C(=O)NCCCN4CCCC4=O)cc3)c(=O)c2cc1OCC`, 92.1%. On to `CC(=O)c1cc(C#N)c(SCC(=O)C(C)(C)C)nc1C`, for which the activation (% of control) was 140% (active).

With `COC(=O)c1ccc(CN2CCN(CCCc3ccccc3)C(CCO)C2)cc1` (centres undefined), the activation (% of control) was 96.7%.

`CC(=O)NCC(=O)N(Cc1ccco1)C1(C(=O)NC2CCCC2)CCCCC1`: the activation (% of control) is 89.9%. With `Cn1ncc(N2CCN(S(=O)(=O)c3ccc(Br)cc3)CC2)c(Cl)c1=O`, the activation (% of control) was 110%. For `CCc1ccc(C2C(C#N)=C(N)N(N(C)C)C3=C2C(=O)CCC3)s1` (centres undefined) the value was 105%; for `Cc1ccc(N(Cc2cc3ccccc3[nH]c2=O)C(=O)c2cccs2)cc1`, 91.2%; for `COc1cc(/C=N/O)ccc1OCc1ccc([N+](=O)[O-])cc1`, 206% (active).

As to `Cc1ccsc1/C=C1\SC(N2CCOCC2)=NC1=O`, the activation (% of control) was 127%.

Turning to `CC1(C)C(c2cccs2)=[N+]([O-])C2(CCCCC2=O)N1O` (centres undefined), the activation (% of control) was 105%. Turning to `Cc1ccc(N=Cc2c(O)n(-c3nccs3)c(=O)c3ccccc23)c(C)c1`, the activation (% of control) is 105%. As for `O=C(Nc1ccccc1Cl)/C(Cl)=C(\Cl)S(=O)c1ccccc1` (centres undefined), the activation (% of control) was 201% (active).

As to `Fc1ccc2nc(N3CCCCC3)sc2c1`, the activation (% of control) was 147% (active).

For the compound `CC(/C=N/NC(=O)c1cc(-c2ccc3ccccc3c2)n[nH]1)=C\c1ccco1`, the activation (% of control) was 131% (active). For the compound `NS(=O)(=O)c1ccc(CCNC(=O)CCCn2c(SCC(=O)N3CCCC3)nc3ccsc3c2=O)cc1`, the activation (% of control) is 99.5%.

For the compound `C/C(=N\Nc1nc2ccccc2[nH]1)c1cccs1`, the activation (% of control) was 147% (active). For `COc1ccc(-c2nnc3ccc(SCc4ccccc4)nn23)cc1` the value was 96.5%; for `Cc1cccc(N=Nc2c(C)[nH]n(-c3ccccc3)c2=O)c1`, 112%; for `O=[N+]([O-])c1ccc(NCCCO)c(C(F)(F)F)c1`, 105%.

With `Cc1cccc(N=Nc2c(O)[nH]c3ccc(F)cc23)c1`, the activation (% of control) is 161% (active). For `CCS(=O)(=O)n1nc(-c2ccc(OC)cc2)nc1SC` the value was 112%; for `Cc1ccc(-c2cc(C(=O)N/N=C/C=C/c3ccco3)c3ccccc3n2)cc1C`, 78.9%; for `CCCNC(=S)N1CCCC(c2nc3ccccc3[nH]2)C1` (centres undefined), 94.6%. As to `C/C(=N\NC(=S)NC(C)C)c1ccc(C(C)(C)C)cc1`, the activation (% of control) was 94.3%. With `Cc1ccc(NC(=O)c2oc(=O)c3ccccc3c2-c2ccccc2)c(C)c1`, the activation (% of control) was 97.1%. For `COc1cc(/C=C2/C(=O)ON=C2C)ccc1OCc1ccccc1F` the value was 129% (active); for `COc1ccc(N2CCN(C(=S)Nc3ccc(S(N)(=O)=O)cc3)CC2)cc1`, 89.8%; for `COc1cccc(C(=O)Nc2ccc(NC(=O)c3ccco3)cn2)c1`, 108%. To `COc1ccc2[nH]c(=O)c(-c3noc(-c4ccc(F)cc4)n3)cc2c1` belongs 114%.
